The results in this text go back to publication PMC5700166.

Numbering of substitutions follows the chain as printed.

Common to all, as to experiment: protein-binding microarray (PBM); PBM: ~300 nM protein, 6 mM HEPES pH 7.8, 80 mM KCl, 0.5 mM EDTA, 0.5 mM EGTA, 6% glycerol, 35 ng/ul poly-dIdC, 1% milk, 1 h, room temperature; Ap Aiptasia and Nv Nematostella (sea anemones) / Co Capsaspora / Aq Amphimedon (sponge) / Dm Drosophila / Hu human; RHD is the Rel homology domain; high values mean tight binding
What all share (details): dsDNA, one strand shown

In one assay the target is T1, GST-Ap-NF-kB RHD (Exaiptasia pallida (Aiptasia), UniProt A0A913YAJ5 2-422).
T1 sequence: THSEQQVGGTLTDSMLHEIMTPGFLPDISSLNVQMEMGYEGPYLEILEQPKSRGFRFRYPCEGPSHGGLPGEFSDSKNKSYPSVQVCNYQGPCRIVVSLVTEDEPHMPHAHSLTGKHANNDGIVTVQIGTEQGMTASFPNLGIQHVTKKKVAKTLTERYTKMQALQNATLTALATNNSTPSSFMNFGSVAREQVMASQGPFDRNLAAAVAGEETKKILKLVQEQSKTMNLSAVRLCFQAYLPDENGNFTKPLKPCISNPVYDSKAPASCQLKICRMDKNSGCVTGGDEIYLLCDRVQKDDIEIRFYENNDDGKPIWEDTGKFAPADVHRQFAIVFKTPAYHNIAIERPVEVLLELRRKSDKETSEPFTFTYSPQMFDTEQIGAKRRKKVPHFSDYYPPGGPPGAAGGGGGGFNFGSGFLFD

Assay [1] deals with T2, GST-Nv-NF-kB (Cys allele) (Nematostella vectensis, UniProt E5G601 2-411).
T2 sequence: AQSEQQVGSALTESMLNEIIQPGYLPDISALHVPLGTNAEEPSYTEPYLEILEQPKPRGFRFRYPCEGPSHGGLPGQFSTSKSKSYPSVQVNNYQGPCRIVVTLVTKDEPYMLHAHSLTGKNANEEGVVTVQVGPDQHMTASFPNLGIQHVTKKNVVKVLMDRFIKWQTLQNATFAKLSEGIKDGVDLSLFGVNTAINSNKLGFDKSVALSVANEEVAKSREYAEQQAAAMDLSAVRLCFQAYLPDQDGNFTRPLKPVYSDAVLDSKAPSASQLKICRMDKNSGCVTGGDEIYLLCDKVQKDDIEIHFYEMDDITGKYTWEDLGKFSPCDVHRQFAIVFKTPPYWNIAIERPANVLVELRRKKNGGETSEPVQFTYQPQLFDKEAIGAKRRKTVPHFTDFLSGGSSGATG

The target of assay [2] is T3, GST-Nv-NF-kB (Ser allele) (Nematostella vectensis, UniProt A7UNT2 2-411).
T3 sequence: T2 sequence with Q21R, C66S, S207N, E215Q, V217A, E225K, A268E, D399E

The target in a further assay is T4, GST-Co-NF-kB (Capsaspora owczarzaki, UniProt F1ARL5 200-546).
T4 sequence: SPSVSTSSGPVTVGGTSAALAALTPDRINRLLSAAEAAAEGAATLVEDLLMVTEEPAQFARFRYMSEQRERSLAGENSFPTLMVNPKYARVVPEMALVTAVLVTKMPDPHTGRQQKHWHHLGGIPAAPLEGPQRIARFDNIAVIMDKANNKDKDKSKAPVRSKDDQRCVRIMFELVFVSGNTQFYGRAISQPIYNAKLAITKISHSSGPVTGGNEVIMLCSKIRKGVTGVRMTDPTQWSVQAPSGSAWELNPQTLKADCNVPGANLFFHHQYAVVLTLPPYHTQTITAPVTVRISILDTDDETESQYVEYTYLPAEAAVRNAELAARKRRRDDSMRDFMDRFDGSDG

A further assay concerns the target T5, GST-Dm-Relish (Drosophila melanogaster, UniProt Q94527 99-473).
T5 sequence: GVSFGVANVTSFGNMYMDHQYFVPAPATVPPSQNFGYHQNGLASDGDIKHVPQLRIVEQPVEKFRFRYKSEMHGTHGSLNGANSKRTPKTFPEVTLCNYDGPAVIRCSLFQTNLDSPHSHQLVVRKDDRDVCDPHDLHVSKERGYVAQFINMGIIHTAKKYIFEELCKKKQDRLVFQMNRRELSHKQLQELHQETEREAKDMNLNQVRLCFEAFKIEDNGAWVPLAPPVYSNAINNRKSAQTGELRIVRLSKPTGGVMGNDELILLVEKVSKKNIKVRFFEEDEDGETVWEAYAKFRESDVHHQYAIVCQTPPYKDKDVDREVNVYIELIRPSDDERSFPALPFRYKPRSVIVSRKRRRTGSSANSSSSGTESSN

The next assay concerns the target T6, GST-Aq-NF-kB (Amphimedon queenslandica, UniProt A9Y5G7 2-389).
T6 sequence: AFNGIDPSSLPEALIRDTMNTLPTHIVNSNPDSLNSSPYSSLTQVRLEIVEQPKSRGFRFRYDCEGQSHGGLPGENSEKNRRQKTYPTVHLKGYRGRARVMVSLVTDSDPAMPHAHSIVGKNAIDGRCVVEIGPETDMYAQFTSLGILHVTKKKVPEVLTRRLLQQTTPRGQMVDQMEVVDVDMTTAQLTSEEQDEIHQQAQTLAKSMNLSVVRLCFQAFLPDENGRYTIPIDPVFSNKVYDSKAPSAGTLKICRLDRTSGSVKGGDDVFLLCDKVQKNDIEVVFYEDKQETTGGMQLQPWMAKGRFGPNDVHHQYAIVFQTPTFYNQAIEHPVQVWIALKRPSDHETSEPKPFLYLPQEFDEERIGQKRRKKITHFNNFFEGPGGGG

A further assay addresses GST-Hu-p50 (Homo sapiens, UniProt P19838 7-356).

GST-Hu-p50, sequence (P19838 7-356): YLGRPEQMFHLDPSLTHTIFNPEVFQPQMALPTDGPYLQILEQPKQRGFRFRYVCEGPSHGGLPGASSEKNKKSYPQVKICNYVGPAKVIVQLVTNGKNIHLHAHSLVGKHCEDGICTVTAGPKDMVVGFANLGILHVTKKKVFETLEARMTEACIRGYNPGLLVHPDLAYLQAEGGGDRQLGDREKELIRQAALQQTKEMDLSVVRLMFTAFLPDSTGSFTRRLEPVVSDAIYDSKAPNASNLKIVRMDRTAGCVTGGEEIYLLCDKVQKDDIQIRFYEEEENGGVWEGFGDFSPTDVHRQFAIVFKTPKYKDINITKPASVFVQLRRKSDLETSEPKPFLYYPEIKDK

Take “CCGATTAACATCAGAAGTGGGAATGATGTTAATCGGGTCTTGATTCGCTTGACGCTGCTG”: the binding signal in the assay with GST-Ap-NF-kB RHD was found to be 2.07 z-score; in assay [1] it was 2 z-score; in assay [2] it was 1.53 z-score; with GST-Co-NF-kB, 2.78 z-score; with GST-Dm-Relish it was 1.15 z-score; with GST-Aq-NF-kB it was 2.35 z-score. In addition, in the assay with GST-Hu-p50, the binding signal amounted to 1.13 z-score.

For “CCGATTAACATCAGGGGAAAAAATGATGTTAATCGGGTCTTGATTCGCTTGACGCTGCTG”, the binding signal came out at 6.24 z-score in the assay with GST-Ap-NF-kB RHD; 8.26 z-score in assay [1]; 10.4 z-score in assay [2]; 11.1 z-score with GST-Co-NF-kB; 4.87 z-score with GST-Dm-Relish; 6.42 z-score in the assay with GST-Aq-NF-kB. The binding signal with GST-Hu-p50 came to 6.22 z-score.

With “CCGATTAACATCACAAAGTCCCCTGATGTTAATCGGGTCTTGATTCGCTTGACGCTGCTG”, the binding signal with GST-Ap-NF-kB RHD was 7.77 z-score; in assay [1], 7.32 z-score; in assay [2], 7.65 z-score; with GST-Co-NF-kB, 2.97 z-score; with GST-Dm-Relish, 7.95 z-score; in the assay with GST-Aq-NF-kB it was 6.4 z-score. In the assay with GST-Hu-p50, this sequence showed a binding signal of 6.44 z-score.

For the sequence “CCGATTAACATCACAATATCCCCTGATGTTAATCGGGTCTTGATTCGCTTGACGCTGCTG”, the binding signal with GST-Ap-NF-kB RHD came to 7.16 z-score; in assay [1], 6.58 z-score; in assay [2], 7.91 z-score; with GST-Co-NF-kB, 4.15 z-score; with GST-Dm-Relish, 5.03 z-score; with GST-Aq-NF-kB, 4.96 z-score. The binding signal in the assay with GST-Hu-p50 came out at 4.67 z-score.

In the case of “CCGATTAACATCATTTGGGAAAATGATGTTAATCGGGTCTTGATTCGCTTGACGCTGCTG”, the binding signal with GST-Ap-NF-kB RHD was 1.08 z-score; in assay [1], 3.26 z-score; in assay [2], 4.46 z-score; in the assay with GST-Co-NF-kB, 2.04 z-score; in the assay with GST-Dm-Relish it was 1.08 z-score; in the assay with GST-Aq-NF-kB, 1.67 z-score. Besides, in the assay with GST-Hu-p50, the binding signal stood at 2.23 z-score.

As to “CCGATTAACATCAAGGGGATTCCTGATGTTAATCGGGTCTTGATTCGCTTGACGCTGCTG”, the binding signal with GST-Ap-NF-kB RHD is 10.4 z-score; in assay [1], 10.4 z-score; in assay [2], 9.96 z-score; with GST-Co-NF-kB, 2.68 z-score; with GST-Dm-Relish, 9.9 z-score; with GST-Aq-NF-kB, 7.84 z-score. This sequence yielded a binding signal with GST-Hu-p50 of 7.29 z-score.

For “CCGATTAACATCAGGGAAGAACCTGATGTTAATCGGGTCTTGATTCGCTTGACGCTGCTG”, the binding signal with GST-Ap-NF-kB RHD stood at 2.43 z-score; in assay [1], 3.52 z-score; in assay [2], 3.35 z-score; with GST-Co-NF-kB, 1.42 z-score; in the assay with GST-Dm-Relish, 8.73 z-score; in the assay with GST-Aq-NF-kB, 5.54 z-score. The sequence further registered a binding signal with GST-Hu-p50 of 2.83 z-score.

Consider “CCGATTAACATCAGGGTTTCCCATGATGTTAATCGGGTCTTGATTCGCTTGACGCTGCTG”, for which the binding signal with GST-Ap-NF-kB RHD stood at 3.12 z-score; in assay [1], 3.27 z-score; in assay [2], 2.81 z-score; in the assay with GST-Co-NF-kB, 2.84 z-score; with GST-Dm-Relish, 8.13 z-score; in the assay with GST-Aq-NF-kB, 4.6 z-score. Moreover, the binding signal in the assay with GST-Hu-p50 is 2.14 z-score.

Take “CCGATTAACATCAACAATTCCCCTGATGTTAATCGGGTCTTGATTCGCTTGACGCTGCTG”: the binding signal with GST-Ap-NF-kB RHD came to 7.89 z-score; in assay [1], 8.85 z-score; in assay [2], 10.8 z-score; with GST-Co-NF-kB, 7.14 z-score; with GST-Dm-Relish it was 5.11 z-score; with GST-Aq-NF-kB, 5.93 z-score. Also, in the assay with GST-Hu-p50, the binding signal amounted to 6.81 z-score.

Regarding “CCGATTAACATCAAGGGAATGCCTGATGTTAATCGGGTCTTGATTCGCTTGACGCTGCTG”, the binding signal with GST-Ap-NF-kB RHD is 2.72 z-score; in assay [1], 3.58 z-score; in assay [2], 2.83 z-score; with GST-Co-NF-kB, 1.06 z-score; with GST-Dm-Relish it was 2.97 z-score; with GST-Aq-NF-kB it was 4.2 z-score. Also, the binding signal with GST-Hu-p50 stood at 1.87 z-score.

On to “CCGATTAACATCAGGGGAAAATATGATGTTAATCGGGTCTTGATTCGCTTGACGCTGCTG”, for which the binding signal came to 6.98 z-score with GST-Ap-NF-kB RHD; 8.57 z-score in assay [1]; 11.7 z-score in assay [2]; 10.2 z-score with GST-Co-NF-kB; 4.1 z-score with GST-Dm-Relish; 6.25 z-score with GST-Aq-NF-kB. This sequence also came in with a binding signal with GST-Hu-p50 of 6.72 z-score.
